The full list was thinned out, with hits kept by preference.
STK33 inh = human STK33 kinase inhibition | actives 0.44% (n = 27,000) | ADP-Glo luminescence, MBP substrate | AID 2322 | inhibition, % at 12.5 µM; in the data active = inhibition above about 20%; inconclusive = no clear call, values can overlap the other calls
Target sequence (Q9BYT3 whole entry, looked up): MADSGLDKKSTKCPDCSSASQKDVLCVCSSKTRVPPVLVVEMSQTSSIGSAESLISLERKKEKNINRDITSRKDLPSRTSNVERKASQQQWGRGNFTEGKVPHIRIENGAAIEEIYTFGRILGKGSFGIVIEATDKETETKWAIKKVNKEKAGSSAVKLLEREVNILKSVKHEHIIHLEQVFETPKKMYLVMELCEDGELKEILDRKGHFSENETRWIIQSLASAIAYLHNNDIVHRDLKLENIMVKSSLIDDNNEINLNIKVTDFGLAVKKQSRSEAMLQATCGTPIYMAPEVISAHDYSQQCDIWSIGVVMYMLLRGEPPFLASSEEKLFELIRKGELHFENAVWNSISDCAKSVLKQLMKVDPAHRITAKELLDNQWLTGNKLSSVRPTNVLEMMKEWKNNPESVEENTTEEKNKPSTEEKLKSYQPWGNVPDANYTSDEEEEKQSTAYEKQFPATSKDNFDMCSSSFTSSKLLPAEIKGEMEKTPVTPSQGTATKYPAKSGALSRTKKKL
NOMO-1 viab = STK33 inhibitor candidate reducing NOMO-1 cell viability; NOMO-1 AML viability, CellTiter-Glo luminescence, 72 h; inhibition, % (no concentration beside the values); actives 7.5% (n = 37,000); AID 2330; in the data active = inhibition above about 80%; inconclusive = no clear call, values can overlap the other calls
PD-1 reverse act = activators reversing PD-1 mediated T-cell inhibition; primary human CD4 T cells, PD-L1 beads, CellTiter-Glo 96 h; activation, % (concentration not given with the values); 29,000 tested, under 10 active; AID 2316; call rule not given here
Of the large screens only hits and unclear results are named; the others gave an inactive call.

COc1cc([N+](=O)[O-])ccc1NC(=O)CN(C)S(=O)(=O)c1ccc(Br)cc1	none
Nc1cc(=O)[nH]c(SCC(=O)Nc2ccc(F)cc2)n1	none (no result: PD-1 reverse act)
COc1cccc(C2C(C(=O)c3cc4ccccc4o3)C(=O)C(=O)N2c2nc(C)c(C)s2)c1OC (stereo not given)	none
Cc1noc(C)c1S(=O)(=O)Nc1ccc2c(c1)C(=O)N([C@H](C)CO)C[C@H](C)[C@@H](CN(C)Cc1ccccc1)O2	none (no result: STK33 inh)
C[C@H](CO)N1C[C@H](C)[C@H](CN(C)Cc2ccc(Oc3ccccc3)cc2)Oc2ccc(NC(=O)Cc3cn(C)c4ccccc34)cc2CC1=O	none
C=C(CO)C(=O)O[C@H]1C[C@@]23O[C@@H]2CC/C(=C/[C@H]2OC(=O)C(=C)[C@H]12)CO[C@@H]3O	NOMO-1 viab 103
CC12CCC(C(=O)O)(c3nc4ccc5ncccc5c4nc31)C2(C)C (stereo not given)	none (no result: STK33 inh)
C[C@H]1CN([C@@H](C)CO)C(=O)c2cc(NC(=O)Nc3ccc4c(c3)OCO4)ccc2O[C@@H]1CN(C)Cc1ccc2c(c1)OCO2	none (no result: STK33 inh)
Nc1nc(N2CCOCC2)ncc1S(=O)(=O)c1ccc(Cl)cc1	none (no result: STK33 inh)
COc1ccc(NC(=O)Nc2cccc3c2O[C@@H](CN(C)Cc2ccc(C(=O)Nc4ccccc4N)cc2)[C@@H](C)CN([C@@H](C)CO)C3=O)cc1	NOMO-1 viab 129 (no result: STK33 inh)
COc1ccc(NC(=O)CSc2nc(-c3ccccc3)cc(C(F)(F)F)n2)c([N+](=O)[O-])c1	none
C[C@@H]1CN([C@@H](C)CO)C(=O)Cc2cc(NC(=O)Nc3ccc(F)cc3)ccc2O[C@@H]1CN(C)S(=O)(=O)c1cccs1	none
C=C[C@H]1CN2CC[C@H]1C[C@@H]2C(O)c1ccnc2ccc(OC)cc12 (stereo not given in full)	none
Cc1nn(-c2ccccc2)c(C)c1Sc1n[nH]c(=O)[nH]c1=O	none (no result: STK33 inh)
CN(c1cccc(NC(=O)CN2C(=O)c3cccc4cccc2c34)c1)S(C)(=O)=O	none (no result: PD-1 reverse act)
C=C1C(=O)O[C@H]2C1CCC(=C)[C@@H]1C[C@H](OC(=O)C=C(C)C)C(=C)[C@@H]12 (stereo not given in full)	NOMO-1 viab 96.5
C=C1C(=O)[C@@]23CCC4[C@](C)(C(=O)O)CCC[C@@]4(C)[C@@H]2CC[C@@H]1C3 (stereo not given in full)	none (no result: NOMO-1 viab, PD-1 reverse act)
C[C@@H]1CN([C@@H](C)CO)C(=O)c2cccc(NC(=O)Nc3ccc(C(F)(F)F)cc3)c2O[C@H]1CN(C)C(=O)Nc1ccc(F)cc1	NOMO-1 viab 117 (no result: STK33 inh)
COc1ccc(NC(=O)Nc2ccc3c(c2)CC(=O)N([C@H](C)CO)C[C@@H](C)[C@@H](CN(C)S(=O)(=O)c2ccc(C)cc2)O3)cc1	none
COC(=O)COc1cccc(NC(=O)c2ccc(Br)cc2)c1	NOMO-1 viab 119
Nc1cc(=O)nc(SCC(=O)NCc2ccccc2)n1-c1ccccc1	none (no result: STK33 inh)
C[C@H](CO)N1C[C@H](C)[C@@H](CN(C)Cc2ccc(Oc3ccccc3)cc2)Oc2c(NC(=O)Nc3ccc(F)cc3)cccc2C1=O	NOMO-1 viab 99.0 (no result: STK33 inh)
C[C@@H]1CN([C@H](C)CO)C(=O)c2cccc(NC(=O)c3nc4ccccc4s3)c2O[C@H]1CN(C)Cc1ccc(C(=O)O)cc1	none (no result: STK33 inh)
Cn1cnnc1SCC(=O)N1c2ccccc2Sc2ccc(C(F)(F)F)cc21	none
C[C@H](CO)N1C[C@H](C)[C@H](CN(C)Cc2ccc(Oc3ccccc3)cc2)Oc2ccc(NS(=O)(=O)c3ccc(F)cc3)cc2C1=O	none
C[C@@H]1CN([C@H](C)CO)C(=O)c2cc(NC(=O)Nc3ccc4c(c3)OCO4)ccc2O[C@H]1CN(C)Cc1ccc(Cl)c(Cl)c1	none (no result: STK33 inh)
Cn1c(=O)c(Nc2ccccc2)c2c3c(cccc31)C(=O)c1ccccc1-2	none (no result: STK33 inh)
C[C@H](CO)N1C[C@H](C)[C@H](CN(C)Cc2ccncc2)Oc2ccc(NC(=O)Nc3cccc4ccccc34)cc2C1=O	NOMO-1 viab 98.0
COc1ccc(CN2C(=O)C(O)(CC(=O)c3ccc(Cl)s3)c3ccccc32)cc1OC (stereo not given)	NOMO-1 viab 108.8 (no result: PD-1 reverse act)
C[C@H](CO)N1C[C@H](C)[C@@H](CN(C)Cc2ccc(C(F)(F)F)cc2)Oc2c(NC(=O)Nc3ccc(F)cc3)cccc2C1=O	NOMO-1 viab 112.6 (no result: STK33 inh)
C[C@H](CO)N1C[C@H](C)[C@H](CN(C)C(=O)Nc2cccc3ccccc23)Oc2c(NC(=O)Nc3ccc(C(F)(F)F)cc3)cccc2C1=O	none (no result: STK33 inh, PD-1 reverse act)
C[C@@H]1CCCCO[C@@H](CN(C)C(=O)Nc2ccc(C(F)(F)F)cc2)[C@@H](C)CN([C@H](C)CO)C(=O)c2cc(NC(=O)c3ccccc3)ccc2O1	NOMO-1 viab 91
C[C@H]1CN([C@@H](C)CO)C(=O)Cc2cc(N(C)C)ccc2O[C@@H]1CN(C)S(=O)(=O)c1ccc(Cl)cc1	none (no result: PD-1 reverse act)
CNC(=O)NC(=O)CSc1nnc(Cc2ccccc2)n1-c1ccc(Cl)cc1	none (no result: STK33 inh)
C[C@@H]1CN([C@H](C)CO)C(=O)Cc2cc(NC(=O)Nc3ccc(F)cc3)ccc2O[C@H]1CN(C)S(=O)(=O)c1ccccc1	none (no result: PD-1 reverse act)
C[C@@H]1CN([C@@H](C)CO)C(=O)c2cc(NC(=O)Nc3ccc(F)cc3)ccc2O[C@H]1CN(C)Cc1ccc(C(F)(F)F)cc1	NOMO-1 viab 113
O=C(CC1(O)C(=O)N(CCc2ccccc2)c2ccc(Cl)cc21)c1ccco1 (stereo not given)	none (no result: PD-1 reverse act)
C[C@@H]1CN([C@@H](C)CO)C(=O)c2cccc(NC(=O)Nc3ccc(C(F)(F)F)cc3)c2O[C@H]1CN(C)C(=O)Nc1ccc2c(c1)OCO2	NOMO-1 viab 89.5 (no result: STK33 inh, PD-1 reverse act)
O=c1cc(O)c2sc3nc(-c4cccnc4)c4c(c3c2[nH]1)CCCC4	NOMO-1 viab 106.0 (no result: STK33 inh)
O=c1cc(-c2ccccc2)oc2cc(O)cc(O)c12	STK33 inh 33.1
C[C@@H]1CC[C@]2(C)[C@H](CC[C@@H](O)[C@]2(C)O)[C@@]1(C)CC/C(=C/CO)CO	none (no result: NOMO-1 viab, PD-1 reverse act)
C[C@H](CO)N1C[C@H](C)[C@H](CN(C)C(=O)Nc2ccc3c(c2)OCO3)Oc2ccc(NC(=O)Nc3ccc(C(F)(F)F)cc3)cc2C1=O	NOMO-1 viab 99
C=CCC1OC(=O)CCNC(=O)C(C)N(C)C(=O)C(C(C)C)N(C)C(=O)C(C(C)CC)NC(=O)C2CCCN2C1=O (stereo not given)	NOMO-1 viab 112
COc1ccc(OC)c(NC(=O)c2c(NC(=O)c3ccco3)sc3c2CCC3)c1	none
COc1ccc(C(=O)NC(CC(=O)O)c2ccc(Cl)cc2)cc1 (stereo not given)	none
COc1ccc(S(=O)(=O)Nc2ccc3c(c2)C(=O)N([C@H](C)CO)C[C@H](C)[C@H](CN(C)Cc2ccc(Oc4ccccc4)cc2)O3)cc1	none (no result: STK33 inh)
CCOc1ccccc1C(=O)Nc1ccc(S(=O)(=O)Nc2nc(C)cc(C)n2)cc1	none
C=CCN1C(=O)C(O)(CC(=O)c2ccc(C)o2)c2ccccc21 (stereo not given)	none (no result: PD-1 reverse act)
COc1ccc(S(=O)(=O)N(C)C[C@H]2Oc3ccc(NC(=O)Nc4ccc(F)cc4)cc3CC(=O)N([C@@H](C)CO)C[C@@H]2C)cc1	none
O=C(NCCSc1nc2cc(C(F)(F)F)ccc2s1)C12CC3CC(CC(C3)C1)C2	none
CC(C)NC(=O)Nc1ccc2c(c1)C(=O)N([C@H](C)CO)C[C@H](C)[C@H](CN(C)Cc1ccncc1)OCCCC[C@@H](C)O2	none
C[C@@H]1CN([C@H](C)CO)C(=O)c2cccc(NC(=O)Nc3ccc4c(c3)OCO4)c2O[C@H]1CN(C)C(=O)Nc1ccc2c(c1)OCO2	none (no result: STK33 inh)
CC(C)NC(=O)Nc1ccc2c(c1)C(=O)N([C@H](C)CO)C[C@H](C)[C@H](CN(C)Cc1ccc(Cl)c(Cl)c1)OCCCC[C@@H](C)O2	NOMO-1 viab 100.7
C[C@H](CO)N1C[C@H](C)[C@@H](CN(C)S(=O)(=O)c2ccc(F)cc2)Oc2c(NC(=O)Nc3ccc(F)cc3)cccc2C1=O	none (no result: STK33 inh)
O=C(O)COc1cccc(NC(=O)c2ccc(-c3ccccc3)cc2)c1	none
Cc1ccc(NC(=O)CN(c2ccc(Cl)c(C(F)(F)F)c2)S(C)(=O)=O)cc1	NOMO-1 viab 91
CSc1cccc(NC(=O)Cn2cc(Br)c([N+](=O)[O-])n2)c1	none
COc1ccc(C(=O)N2c3ccccc3CCc3ccccc32)cc1	NOMO-1 viab 104 (no result: STK33 inh)
